An excerpt weighted towards active compounds, which were near 10% of everything screened.
12-hLO inh: qHTS Assay for Inhibitors of 12-hLO (12-human lipoxygenase). purified 12-hLO, xylenol orange hydroperoxide absorbance. 150,000 tested, 0.12% active. Potency, µM (top dose mostly 57.1 µM), most hits filed as inhibitors. AID 1452, 2008; active means well fitted inhibition curve with a large enough effect; inconclusive means small, poorly fitted or top-dose-only effect; further: nearly all actives have a fitted effect of over 55% in size
Target sequence (P18054 whole entry, looked up): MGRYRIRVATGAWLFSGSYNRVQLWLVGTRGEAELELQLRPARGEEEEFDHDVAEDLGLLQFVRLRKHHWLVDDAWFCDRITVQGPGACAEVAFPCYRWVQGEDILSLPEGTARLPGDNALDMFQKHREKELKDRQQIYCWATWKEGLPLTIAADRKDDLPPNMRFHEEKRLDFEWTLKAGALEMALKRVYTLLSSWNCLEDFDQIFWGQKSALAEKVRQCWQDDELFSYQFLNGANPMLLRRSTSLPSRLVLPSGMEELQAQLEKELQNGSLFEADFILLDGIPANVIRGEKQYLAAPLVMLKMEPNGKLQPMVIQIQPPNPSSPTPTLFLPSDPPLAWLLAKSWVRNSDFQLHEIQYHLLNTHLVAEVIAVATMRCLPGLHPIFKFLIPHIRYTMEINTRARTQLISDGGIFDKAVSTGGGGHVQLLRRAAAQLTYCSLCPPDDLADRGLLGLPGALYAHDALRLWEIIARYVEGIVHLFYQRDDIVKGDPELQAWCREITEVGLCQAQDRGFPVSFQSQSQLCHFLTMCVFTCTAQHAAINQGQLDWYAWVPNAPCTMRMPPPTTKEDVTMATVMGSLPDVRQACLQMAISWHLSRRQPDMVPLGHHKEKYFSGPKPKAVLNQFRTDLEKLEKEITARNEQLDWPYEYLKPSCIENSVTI
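Lipoxygenase turnover measured by absorbance at 573 and 405 nm after Fe-XO development. Human 12hLO 150 nM, arachidonate 40 uM, pH 7.0 Hepes buffer with detergent; 15 min compound preincubation, 30 min reaction.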
HPGD inh: qHTS Assay for Inhibitors of HPGD (15-Hydroxyprostaglandin Dehydrogenase); 150,000 tested, 4.3% active; purified HPGD, NADH fluorescence kinetic, PGE2 substrate; 15-hydroxyprostaglandin dehydrogenase [NAD(+)] (Homo sapiens), P15428; Potency, µM, usual class: inhibitors
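20 nM HPGD preincubated 15 min at room temperature with compound in 50 mM Tris-HCl pH 8, 0.01% Tween 20. Started with 1 mM NAD+ and 30 uM prostaglandin E2; NADH fluorescence (360/450 nm) read 5 times over 30-s intervals, last minus first.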
Lamin A splicing: qHTS Assay for Modulators of Lamin A Splicing; 200,000 tested, 0.01% active; AID 1487, 2009; HeLa LMNA splicing GFP/RFP minigene ratio, 48 h; Potency, µM (top dose mostly 46.1 µM), most hits filed as inhibitors; active means well fitted inhibition curve with a large enough effect in the signal ratio, with a control signal flat, not every such curve was filed as active; inconclusive means small, poorly fitted or top-dose-only effect, or effect the other way, or a change in a side signal; the % refers to the signal ratio
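Read-out is the ratio of GFP to DsRed2 object intensity, acquired by 488 nm laser-scanning cytometry on HeLa lamin A-EGFP minigene reporter cells. Compound incubation 48 hrs at 37 °C in Opti-MEM with 2% FBS; DMSO 0.5% final.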
PNC inhibitor: High Content Assay for Compounds that inhibit the Assembly of the Perinucleolar Compartment; PC3M PTB-GFP, PNC prevalence imaging, 16 h; hits give low values; activity change (PNC), negative = inhibition, % at 10 µM; 140,000 tested, 3.1% active;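 active means readout at or below -70, meaning at least 70% loss of cells showing the perinucleolar compartment, a nuclear body marking cancer cells; inconclusive means readout between -30 and a set limit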
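Compounds are pinned in duplicate onto adhered PC3M cells stably expressing GFP-tagged PTB and incubated 16 h at 37 C. Cells are then fixed, nuclei stained with Hoechst, and PNC-positive cells counted.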
ALDH1A1 block: qHTS Assay for Inhibitors of Aldehyde Dehydrogenase 1 (ALDH1A1) | Aldehyde dehydrogenase 1A1 (Homo sapiens), P00352 | Purified ALDH1A1, NADH fluorescence, propionaldehyde substrate | Potency, µM (highest dose often 75.3 µM), hits mostly inhibitors | 220,000 tested, 7.3% active | AID 1030, 2008
Large screens that a line does not name were inactive. Unless noted, the call rests on the fitted dose curve; in most records, active means well fitted inhibition curve with a large enough effect (not every such curve was filed as active); inconclusive means small, poorly fitted or top-dose-only effect, or another doubt; inactive means no such curve, though single readings can be large or run the other way.

CC1(C)CC(=O)c2cc3c(nc2C1)CC(C)(C)CC3=O	PNC inhibitor inconclusive, ALDH1A1 block 7.1µM (no result: HPGD inh)
COc1ccc(C2C(C(=O)NCc3ccco3)CCC(=O)N2c2ccc(OC)cc2)cc1 (configuration not stated)	ALDH1A1 block 11.2µM
Cc1cc(C)c(NC(=O)CSc2nnc3[nH]c(=O)cc(C)n23)c(C)c1	none (no result: 12-hLO inh, HPGD inh, PNC inhibitor, ALDH1A1 block)
CCOC(=O)c1cnn2c(N)c(C#N)nnc12	PNC inhibitor -117
COc1cccc(NC(=O)C2CCN(C(=O)N3CC(C)Oc4ccccc43)CC2)c1 (configuration not stated)	none (no result: 12-hLO inh, HPGD inh, PNC inhibitor, ALDH1A1 block)
Cc1nc(NCc2ccccc2)c2nc(-c3ccccc3)n(CC(C)(C)CN(C)C)c2n1	HPGD inh inconclusive, ALDH1A1 block inconclusive (no result: Lamin A splicing, PNC inhibitor)
CCC(=O)NC(=S)Nc1ccccc1C(=O)NC1CCCCC1	none
CC(C)C(=O)Nc1cccc(C(=O)Nc2ccccc2C(=O)O)c1	Lamin A splicing inconclusive
CCOc1ccc(CCNC(=O)C2CCC(CNS(=O)(=O)c3ccc(Cl)cc3)CC2)cc1OCC (configuration not stated)	none (no result: 12-hLO inh, HPGD inh, PNC inhibitor, ALDH1A1 block)
Cc1cccc(N2CCN(C(=O)CN3C(=O)CSc4c3c(C)nn4-c3ccccc3)CC2)c1C	none (no result: 12-hLO inh, HPGD inh, PNC inhibitor, ALDH1A1 block)
O=C(O)CSCc1ccc(Cl)cc1	none
CN(C)c1[nH]c(=O)c(C#N)c2c1CCN2Cc1ccccc1	HPGD inh 13µM, ALDH1A1 block inconclusive
COC(=O)N1C2(C=CC1(C)C(=O)NCc1ccc(N(C)C)cc1)CCCCC2 (configuration not stated)	ALDH1A1 block 25µM (no result: Lamin A splicing, PNC inhibitor)
Oc1ccc(/C=N/N2CCOCC2)c(O)c1O	ALDH1A1 block 7.1µM (no result: 12-hLO inh, HPGD inh, PNC inhibitor)
O=C(N/N=C/c1c(F)c(F)c(F)c(F)c1F)c1ccc(Cn2cc(Br)cn2)o1	none
Cc1ccc(S(=O)(=O)c2nc(C(C)(C)C)oc2N2CCOCC2)cc1	ALDH1A1 block 10µM
CCCc1cc(=O)[nH]c(SCc2nc(-c3ccccc3)no2)n1	none (no result: 12-hLO inh, HPGD inh, PNC inhibitor, ALDH1A1 block)
COc1ccccc1CN1CC[C@@]2(CCCN(C(=O)c3ccncc3)C2)C1	none (no result: Lamin A splicing, PNC inhibitor)
CCCc1nc(SCC(=O)N2CCC(Cc3ccccc3)CC2)c2c(=O)n(C)c(=O)n(C)c2n1	PNC inhibitor inconclusive, ALDH1A1 block 18µM
COc1ccc(NCc2nnc(SCC(=O)N3CCCc4ccccc43)n2C)cc1	ALDH1A1 block 3.16µM
CCCCCC1OC1C/C=C\C/C=C\C/C=C\CCCC(=O)O (configuration not stated)	none (no result: Lamin A splicing, PNC inhibitor)
O=S(=O)(c1ccccc1)N1CCC[C@@]2(CCN(c3cccc(-c4ccccc4)c3)C2)C1	none (no result: Lamin A splicing, PNC inhibitor)
Cc1ccc2cn[nH]c2c1NC(N)=S	none (no result: 12-hLO inh, HPGD inh, Lamin A splicing, PNC inhibitor)
O=C(COC(=O)c1ccc([N+](=O)[O-])s1)NC(=O)NCc1ccccc1	ALDH1A1 block 7.1µM (no result: 12-hLO inh, HPGD inh, Lamin A splicing, PNC inhibitor)
Cc1cc(NC(=O)CN2CC(C)OC(C)C2)n(-c2nc3ccccc3s2)n1 (configuration not stated)	PNC inhibitor -99
Cc1ccc(CC2SC(=O)NC2=O)cc1Cl (configuration not stated)	PNC inhibitor -100, ALDH1A1 block 32µM
Nc1ccc(C(=O)c2cccs2)cc1	HPGD inh 22µM
CCOC(=O)N1CCN(C(=O)C2CCC(CNS(=O)(=O)c3ccc(Cl)cc3)CC2)CC1 (configuration not stated)	none
COc1ccc(N=C2SC(CC(=O)Nc3ccccc3OC)C(=O)N2Cc2ccco2)cc1 (configuration not stated)	HPGD inh inconclusive, Lamin A splicing inconclusive, PNC inhibitor -104
CCOc1ccc(N(Cc2cc3ccc(C)cc3[nH]c2=O)C(=O)COC)cc1	ALDH1A1 block 18µM
BrC(=C\c1ccccc1)/C=N/Nc1nc(N2CCOCC2)nc(N2CCOCC2)n1	HPGD inh 16µM, Lamin A splicing inconclusive
COc1ccccc1CNC(=O)c1ccc(-c2ccccc2Cl)o1	Lamin A splicing inconclusive, ALDH1A1 block 14.1µM
O=C(CSc1nccn1Cc1ccccc1)NCc1ccco1	none (no result: 12-hLO inh, HPGD inh, PNC inhibitor, ALDH1A1 block)
Cc1cc(Cl)c(S(=O)(=O)NC2CCCCC2)cc1OCC(=O)Nc1nncs1	Lamin A splicing inconclusive, PNC inhibitor -118.9, ALDH1A1 block inconclusive
Cc1nc2ccccc2c(=O)n1NC(=O)c1ccccc1Cl	none
CC1Cc2ccccc2N1C(=O)CSc1nnc2sc3ccccc3n12 (configuration not stated)	PNC inhibitor inconclusive, ALDH1A1 block 14µM
Cc1cc(=O)[nH]c(N/N=C/C=C/c2ccccc2)n1	none (no result: 12-hLO inh, HPGD inh, Lamin A splicing, PNC inhibitor)
COc1ccc(F)cc1S(=O)(=O)NCCc1csc(-c2ccc(Cl)cc2)n1	none (no result: 12-hLO inh, HPGD inh, PNC inhibitor, ALDH1A1 block)
CCN(C(=O)c1cc(S(=O)(=O)N2CCc3ccccc32)cn1C)c1cccc(C)c1	none (no result: 12-hLO inh, HPGD inh, PNC inhibitor, ALDH1A1 block)
Cc1noc(NS(=O)(=O)c2ccc(NC(=O)CSc3nc4c(cc3C#N)CCCC4)cc2)c1C	HPGD inh 28.2µM, PNC inhibitor inconclusive, ALDH1A1 block 28.2µM
CCn1c2ccccc2c2cc(NC(=O)CSc3nnc(C4CC4)n3Cc3ccco3)ccc21	HPGD inh inconclusive, Lamin A splicing inconclusive, ALDH1A1 block 18µM
Cc1cc(C)c2[nH]c(=O)c(CN(Cc3ccc4c(c3)OCO4)Cc3nnnn3C3CCCC3)cc2c1	ALDH1A1 block inconclusive
CCCCC(=O)NNC(=S)NC(=O)c1ccc(C)cc1	Lamin A splicing inconclusive, ALDH1A1 block 25µM (no result: 12-hLO inh, HPGD inh, PNC inhibitor)
Cc1cccc(-n2cc[nH]c2=S)c1C	ALDH1A1 block 11.2µM (no result: HPGD inh)
CCOC(=O)C1CCCN(S(=O)(=O)c2cc(OCC(=O)NC3CCCCC3)c(C)cc2Cl)C1 (configuration not stated)	Lamin A splicing inconclusive, ALDH1A1 block 7.08µM
COc1cccc(C2NC(=S)NC3=C2CCc2ccccc23)c1 (configuration not stated)	ALDH1A1 block 0.22µM (no result: HPGD inh)
O=C(CSc1nnc(-c2ccncc2)n1Cc1ccco1)N1c2ccccc2Sc2ccc(Cl)cc21	PNC inhibitor -100
O=C(O)[C@H]1CC=CC[C@@H]1C(=O)Nc1cccc(O)c1	none (no result: Lamin A splicing, PNC inhibitor)
Cc1ccc(-n2nnnc2SCC(=O)NC2CCCc3ccccc32)cc1 (configuration not stated)	ALDH1A1 block 7.94µM
CC(C)CC(=O)Nc1nnc(SCC(=O)Nc2ccc(F)cc2)s1	none (no result: 12-hLO inh, HPGD inh, Lamin A splicing, PNC inhibitor)
CS(=O)(=O)c1ccc2c(c1)sc1nc(=O)c(/C=C3/C=CC(=O)C(O)=C3)c(N)n12	ALDH1A1 block 13µM (no result: 12-hLO inh, HPGD inh, Lamin A splicing, PNC inhibitor)

High-throughput results as filed in PubChem BioAssay.
